Experimental findings from PubChem BioAssay AID720504 (National Center for Advancing Translational Sciences (NCATS), 2013) are described below.

Hit rate of the full screen: of about 360,000 compounds, about 10,000 (2.8%) were called active. Another 4% or so got no clear call; they are omitted. Calls come from the whole dose curve; as a rule, active = well fitted inhibition curve with a large enough effect; inconclusive = small, poorly fitted or top-dose-only effect; inactive = flat fitted curve, though single readings scatter. This excerpt belongs to a sample that is enriched for actives.
% is set by controls: 0 for no effect and ±100 for the full control effect; potency is the fitted concentration of half-maximal effect.

Chain of Serine/threonine-protein kinase PLK1 (Homo sapiens) (P53350 whole entry, looked up, the tested form may be a part): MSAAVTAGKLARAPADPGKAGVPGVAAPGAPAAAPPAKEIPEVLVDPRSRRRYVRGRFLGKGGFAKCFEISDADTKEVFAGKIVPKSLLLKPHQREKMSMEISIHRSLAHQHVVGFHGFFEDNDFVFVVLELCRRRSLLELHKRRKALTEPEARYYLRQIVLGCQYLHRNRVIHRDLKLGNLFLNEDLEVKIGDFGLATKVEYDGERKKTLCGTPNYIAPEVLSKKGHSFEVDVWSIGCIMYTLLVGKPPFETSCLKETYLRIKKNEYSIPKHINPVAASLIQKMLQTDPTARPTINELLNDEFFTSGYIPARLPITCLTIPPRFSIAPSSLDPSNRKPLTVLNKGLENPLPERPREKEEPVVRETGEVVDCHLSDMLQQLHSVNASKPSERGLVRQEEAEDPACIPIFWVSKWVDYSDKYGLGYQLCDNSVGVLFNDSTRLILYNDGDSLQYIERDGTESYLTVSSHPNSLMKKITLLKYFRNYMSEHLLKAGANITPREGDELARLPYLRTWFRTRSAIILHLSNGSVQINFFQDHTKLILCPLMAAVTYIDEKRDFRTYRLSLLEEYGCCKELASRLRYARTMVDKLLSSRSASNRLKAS

The assay deals with Serine/threonine-protein kinase PLK1 (Homo sapiens) (UniProt P53350). Briefly: qHTS for Inhibitors of PLK1-PDB (polo-like kinase 1 - polo-box domain): Primary Screen. For max response, negative = inhibition: series mostly up to about 57 µM. Note: nearly all actives have a fitted effect of over 65% in size. Particulars: Plk1 PBD binding of FITC phosphopeptide, fluorescence polarization. An excerpt:
The polo-like kinase 1 (Plk1) is a member of a conserved subfamily of serine / threonine protein kinases that plays a pivotal roles in cell proliferation. It has a C-terminal non-catalytic region called the polo-box domain (PBD) that plays a crucial role in the subcellular localization of the Plk1. […] Furthermore, depletion of the overexpressed Plk1 by RNAi efficiently induces apoptotic cell death in cancer and reduces tumor growth in mouse xenograft models. Thus, targeting Plk1 is an appealing strategy for anti-cancer therapy. Therefore, this project aimed to screen the Molecular Libraries Small Molecule Repository (MLSMR) using a novel approach to find inhibitors that target the Plk1 PBD instead of the conventional N-terminal catalytic domain. This project employed a fluorescence polarization (FP) assay using a FITC-conjugated phospho-9-mer (p-9-mer) peptide and purified human Plk1 PBD protein. The identified small molecule inhibitors of Plk1 PBD can then further be developed into useful tools for biomedical and clinical research that complements or replaces current relevant disease therapy. NIH Chemical Genomics Center [NCGC] NIH Molecular Libraries Probe Centers Network [MLPCN] MLPCN Grant: MH100728 Assay Submitter (PI): Kyung Lee, NCI
Four microliter of 25 nM FITC-p-9-mer + 60 nM Plk1 PBD in buffer solution (final concentrations 25 nM and 60 nM respectively) or 4 uL of 25 nM FITC-p-9-mer (final concentration 25 nM) in buffer will be dispensed into a 1,536 Greiner medium-binding black solid plate. Small molecules at final concentrations of 18 nM to 57 uM and positive control phospho-9-mer (sequence: Ac-PPLHSpTAI-NH2) at final concentrations 26 nM to 57 uM and phospho-13-mer (sequence: Ac-[…]pTAI-NH2) at final concentrations of 1 nM to 2.3 uM will be pin-transferred (23 nL) to the plate via a Kalypsys pin-tool robotics equipped with a 1,536-pin array. The reaction plate will be centrifuged for 1 min at 1000 rpm and incubated at room temperature for 10 min. The FITC fluorescence signals will be read using the PerkinElmer ViewLux plate reader at 480 / 20 nm excitation and 540 / 20 nm S and P polarization emission wavelengths. Reagent bottles will be kept submerged into 4 °C recirculating chiller bath and all liquid lines will be covered with aluminum foil to minimize degradation. Library plates will be screened starting from the lowest to the highest concentrations to minimize compound carryover. Vehicle only plates, with DMSO being pin-transferred instead of compound solutions, will be included regularly throughout the screen to record any systematic shifts in assay signal.
`O=[N+]([O-])c1cccc(C=NN=Cc2ccccc2O)c1`: the max response, negative = inhibition was -3.02% (inactive).
On to `Cc1ccc(NC(=O)Cn2sc3ccccc3c2=O)cc1`, for which the Potency is 2.38 µM (active).
As to `CCCNC(=O)c1ccc(Cl)c(Cl)c1`, the Potency was 21.2 µM (active).
For the compound `CCCCc1c(-c2ccc(Br)cc2)ncn1CCc1ccccc1OC`, the max response, negative = inhibition is 3.4% (inactive).
Turning to `Cc1ccc(NC(=O)NC(=O)N(C2CCCCC2)S(=O)(=O)c2ccccc2)cc1`, the Potency is 29.9 µM (active).
Turning to `CCCN1CCN(CCCNC(=O)CN2C(=O)COc3ccccc32)CC1`, the max response, negative = inhibition is -2.49% (inactive).
The same measure, in the same setting: the same measure for `O=C1c2ccccc2C(=O)N1CCCCCCN1C(=O)c2ccccc2C1=O`: -2.55% (inactive).
`COc1ccc(NS(=O)(=O)c2ccc(Oc3c(C#N)cccc3C#N)cc2)cc1`: the max response, negative = inhibition is -0.548% (inactive).
Still for that read-out and setting: with `O=C1[C@H]2[C@@H](c3ccc(C(F)(F)F)cc3)N[C@]3(CCCN(Cc4ccc(Br)cc4)C3=O)[C@H]2C(=O)N1Cc1ccccc1` the figure was 8.62% (inactive).
On to `O=C(CSc1ccccc1)Nc1cccc(S(=O)(=O)N2CCCCC2)c1`, for which the max response, negative = inhibition was 3.72% (inactive).
In the case of `c1ccc(-c2cc(N3CCCCC3)c3ccccc3n2)cc1`, the max response, negative = inhibition was -13.3% (inactive).
For `COc1ccc(C2CC(c3cccs3)=NN2C(=O)CSc2nncs2)cc1OC` (configuration not stated), the max response, negative = inhibition is -11.3% (inactive).
The same measure, in the same setting: with `CCN(CC)CCN(C(=O)c1ccc2c(c1)CCCC2)c1nc2c(OC)cccc2s1` the figure was -2.72% (inactive); with `COc1cc(Cn2c3ccc(NC(=O)CC(C)c4ccccc4)cc3c(=O)n2C)ccc1F` (configuration not stated), -6.73% (inactive).
As for `Cc1cc(/C=C2/NC(=O)NC2=O)c(C)n1-c1cccnc1`, the max response, negative = inhibition is 2.71% (inactive).
Same read-out and setting: with `S=c1[nH]nc(-c2cccs2)n1/N=C/c1cn(-c2ccccc2)nc1-c1ccc(Cl)cc1` the figure was -14.4% (inactive); with `CCCCC[C@H](C)N1C[C@@H](COCc2ccccc2)Oc2cc(N3CCC[C@@H]3CO)ccc2S1(=O)=O`, -6.61% (inactive).
Consider `COc1ccccc1N1CCN(c2nc(C)cc(=O)[nH]2)CC1`, for which the max response, negative = inhibition is -12.7% (inactive).
Turning to `CCn1c(=S)[nH]c2sc3c(c2c1=O)CCCCC3`, the Potency is 23.8 µM (active).
Turning to `Cc1nn(C)cc1N1C(=O)c2cccc3c(N)ccc(c23)C1=O`, the Potency is 2.38 µM (active).
With `Cc1cccc(CN2CCN(C3CN(Cc4cn(Cc5cc(C)cc(C)c5)nn4)S(=O)(=O)C3)CC2)c1` (configuration not stated), the max response, negative = inhibition is -3.6% (inactive).
As for `O=C(c1ccc(Oc2ccc(Cl)cc2)c([N+](=O)[O-])c1)N1CCCC1`, the max response, negative = inhibition is -8.04% (inactive).
